HT1080 IDH1KD tx = HT-1080 IDH1 knockdown cell toxicity (counter line) | AID 686971 | HT-1080 IDH1 knockdown viability, ATP luminescence, 48 h | Potency, µM (series often up to 46.1 µM), for inactives: at the top dose activity, negative = toxicity, hits mostly cytotoxic | 360,000 compounds, 2% hits;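 note: potency is the fitted concentration of half-maximal effect; 0% = DMSO wells and -100% = cell-free medium wells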
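Knockdown cells (IDH1KD HT-1080) received compounds 2 h after plating at 750 cells/well and were kept 48 h at 37 °C in 5% FBS RPMI. A CellTiter-Glo luminescence read gave % activity for curve fitting.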
IL1B secr inh = blocks inflammasome-driven IL-1 beta release; AID 743279; THP-1 LPS/ATP IL-1B secretion, AlphaLISA, 16 h; hits give low values; activity change, % at 57.5 µM; 360,000 compounds, 4.7% hits; in the data active = activity change below about -50%; inconclusive = mostly about -30% to -49%
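Secreted IL-1B measured by AlphaLISA bead assay after 16 h compound exposure of THP-1 cells; compounds (final up to 57.5 uM) added 1 h before LPS (250 ng/mL) and ATP (1.25 mM) stimulation; lower signal means less secretion.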
HT1080NT lethal = kills 2HG-producing HT-1080-NT fibrosarcoma cells | HT-1080-NT fibrosarcoma viability, CellTiter-Glo ATP luminescence, 48 h | Potency, µM (highest dose often 46.1 µM), inactives show at the top dose activity, negative = less viability, actives largely listed as cytotoxic | 360,000 compounds, 1.6% hits;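 note: NT is the 2HG producing partner of a matched IDH1 knockdown line; potency is the fitted concentration of half-maximal effect; 0% = DMSO-treated cells and -100% = media-only wells without cells; nearly all actives have a fitted effect of over 55% in size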
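A 48-hour cytotoxicity screen used HT-1080-NT cells plated 2 hours before compound delivery. ATP-based CellTiter-Glo luminescence measured viability, normalized to DMSO and no-cell controls.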
ELG1 repair inh = blocks ELG1-dependent DNA repair in HEK293T cells; HEK293T ELG1-luciferase reporter, luminescence, 16 h; DNA damage induced by 5-fluorouridine; Potency, µM (series often up to 46.1 µM), for the others: top-dose activity change, negative = inhibition, usual class: inhibitors; 330,000 compounds, 2.3% hits; AID 504467; note: potency is the fitted concentration of half-maximal effect; nearly all actives have a fitted effect of over 55% in size
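Overnight (16 hr) co-exposure of 2,000 cells/well to 5-fluorouridine and compound at 37 °C preceded detection. Luciferase was quantified via ONE-Glo luminescence; loss of signal denotes inhibition.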
TDP1 cell CPT = growth inhibition of DT40 Tdp1-/-;hTDP1 cells with camptothecin (screen for TDP1 inhibitors). chicken DT40 Tdp1-/-;hTDP1 cells + 20 nM CPT, ATP luminescence, 48 h. Potency, µM (series often up to 46.2 µM), without a hit: at the highest dose activity change, negative = growth inhibition, actives largely listed as inhibitors. 420,000 compounds, 12% hits; note: potency is the fitted concentration of half-maximal effect; nearly all actives have a fitted effect of over 55% in size
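Chicken DT40 Tdp1-/- cells complemented with human TDP1, 400 cells/well, exposed to compounds plus 20 nM camptothecin for at least 48 h at 37 C; viability read as ATP content by CellTiter-Glo luminescence.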
DT40 TDP1 no CPT = qHTS for Inhibitors of human tyrosyl-DNA phosphodiesterase 1 (TDP1): qHTS in cells in absence of CPT | 420,000 compounds, 15% hits | Potency, µM (doses to about 46.2 µM), for the others: at the top dose activity change, negative = growth inhibition, hits mostly inhibitors | AID 686978, 2013 | DT40 Tdp1-/- hTDP1 cells, no CPT, ATP luminescence, 48 h; note: potency is the fitted concentration of half-maximal effect; nearly all actives have a fitted effect of over 55% in size
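DT40 Tdp1-/-;hTDP1 cells, no CPT (DMSO vehicle only), 400 cells/well; compounds pin-transferred; ≥48 hr, 37 °C; CellTiter-Glo 30 min RT dark, luminescence read.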
Active calls of the source: *; ? = inconclusive; . = not tested or not shown; [ ] = remark or other dose. Shown are actives, neighbours in structure and some others; about 19% of the full set was active somewhere. Unless noted, calls come from the whole dose curve; as a rule, active = well fitted curve in the direction sought with a large enough effect; inconclusive = small, poorly fitted or top-dose-only effect, or another doubt; inactive = no such curve, though single readings can be large; an effect the other way counts as inactive or inconclusive. Unless noted, % is set by controls: 0 for no effect and ±100 for the full control effect.

SMILES | HT1080 IDH1KD tx | IL1B secr inh | HT1080NT lethal | ELG1 repair inh | TDP1 cell CPT | DT40 TDP1 no CPT
O=c1ccc(C(F)(F)F)cn1Cc1cc(=O)n2ccsc2n1 | ? | 2 | 0% | ? | 6% | 0%
CC12CCC(C(=O)OC3CCCCC3)(OC1=O)C2(C)C (centres undefined) | 0% | 21 | -1% | 3% | -3% | 21%
COc1ccc(CNC(=O)c2ccc(-n3ccnc3)c3ccoc23)cc1OC | -4% | -16 | 2% | . | 18µM* | ?
C=C1C(O)[C@@H]2O[C@]3(CC[C@H](/C=C/C(C)[C@@H]4CC(C)=CC5(O[C@H](C[C@@](C)(O)CO)CCC5O)O4)O3)CC[C@H]2O[C@@H]1C(O)CC(C)[C@H]1OC2(CCCCO2)CCC1C (some centres undefined) | 0.82µM* | -100* | 1.2µM* | ? | 1.5µM* | 3.3µM*
CCCC(=O)NCc1nc2cccnc2n1Cc1ccc(F)cc1 | . | . | . | . | -23% | -14%
O=C(Nc1ccc2nc(SCC(=O)N3CCCC3)sc2c1)c1ccc(F)cc1 | . | . | . | . | -4% | -19%
COC(=O)[C@@H]1CCCN1C(=O)c1c(OC)cc(=O)n2c1CCN(Cc1cc(OC)ccc1F)CC2 | . | . | . | . | -2% | -23%
COc1ccc(C2=CC(=O)C[C@H](c3ccc(Cl)cc3)C2)cc1 | ? | 0 | ? | -19% | 16µM* | ?
CC(Sc1nnc(Cc2ccccc2)n1C)C(=O)NC1CC1 (centres undefined) | 10% | -3 | 9%[9.24 µM] | 9% | -8% | 12%
O=C(CCNC(=O)c1ccc(Cl)cc1)NCC(c1ccco1)N1CCCC1 (centres undefined) | 7% | -4 | 1% | 7% | 4% | 4%
COc1ccccc1CCNC(=O)COc1cccc2c1OC(C)(C)C2 | -1% | -17 | 0% | ? | 11% | 23µM*
Cn1cc(-c2cc3n(n2)CCC(=O)N3CCCC(=O)NCc2ccc(F)cc2)c2ccccc21 | . | . | . | . | 16µM* | ?
C=CCn1c(SCC(=O)c2[nH]c(C)c(C(=O)OCC)c2C)nc2scc(-c3ccc(OC)cc3)c2c1=O | -18% | 45 | -20% | ? | 9.2µM* | 15µM*
O=C(NCc1ccco1)c1ccc2sc([C@H]3C[C@H](O)[C@@H](CO)O3)nc2c1 | 0% | 2 | 18% | . | ? | -7%
CCCCCCCCCCCNC(=O)c1ccoc1C | -7% | 0 | 0% | -8% | 21µM* | 18µM*
COc1ccc(N2CCN(Cc3nc(N)nc(Nc4ccc(C)c(Cl)c4)n3)CC2)cc1 | ? | -28 | ? | 13µM* | 9.2µM* | 16µM*
Cc1nc2ccccc2n1Cc1ccc(Br)cc1 | ? | -63* | -22% | . | 5.8µM* | 6.5µM*
COc1cc(C(=O)NCC(=O)N/N=C/c2ccc(-c3ccc([N+](=O)[O-])cc3)o2)cc(OC)c1OC | -27% | ? | -22% | ? | ? | 21µM*
Cc1ccccc1C(=O)Nc1cccc(C(=O)OCc2cc(=O)n3c(C)csc3n2)c1 | . | . | . | . | -109% | ?
O=C(O)c1ccc(-n2c(/C=C/c3cccc([N+](=O)[O-])c3)nc3ccccc3c2=O)cc1 | -3% | -9 | 10% | ? | 4% | ?
COc1nnc(-c2ccc(C(=O)N3C[C@@H]4C[C@H](C3)c3cccc(=O)n3C4)cc2)c2ccccc12 | 14% | -7 | 12% | 3% | 15% | 19%
COc1ccccc1CNC(=O)COC(=O)C12CC3CC(CC(O)(C3)C1)C2 | 9% | 36 | 1% | 5% | 5% | -3%
O=C(CSc1nc2c([nH]c3ccccc32)c(=O)n1-c1ccc(Cl)cc1)NC1CCCCC1 | . | . | . | . | 10µM* | 15µM*
COc1ccc(NC(=O)c2ccccc2[N+](=O)[O-])cc1 | 8% | 1 | 5% | ? | -13% | -9%
O=C(CCC(=O)CCN1CCCCC1)CCN1CCCCC1 | -7% | -16 | -5% | . | 13µM* | 21µM*
O=C(NCC1CCCO1)C1CCN(C2CCN(CCCC3CCCC3)CC2)CC1 (centres undefined) | -29% | -28 | -21% | 8% | 15µM* | 23µM*
